“And” between values parts separate entries of the source, which are not always exact repeats. Identical values can stand only once. Records with an inconclusive call do not appear. A call without a number means that no potency is given here. More than one record can exist for a structure, and the calls need not agree. The source made the active and inactive calls. Unless noted, calls follow the shape of the dose curve; as a rule, active = well fitted curve in the direction sought with a large enough effect in the repeat runs; inconclusive = weak or mixed curves; inactive = no such curve, though single readings can be large; an effect the other way counts as inactive or inconclusive.
Assays:
[1] = qHTS assay to identify small molecule antagonists of the glucocorticoid receptor (GR) signaling pathway - cell viability counter screen (AID 720693); also: nearly all actives have a fitted effect of over 55% in size
[2] = qHTS assay for identifying genotoxic compounds that show differential cytotoxicity against isogenic chicken DT40 cell lines with known DNA damage response pathways - Rev3 mutant cell line (AID 743014); also: nearly all actives have a fitted effect of over 55% in size; also: potency is read from the fitted curve at half-maximal effect
[3] = qHTS assay for identifying genotoxic compounds that show differential cytotoxicity against isogenic chicken DT40 cell lines with known DNA damage response pathways - Rad54/Ku70 mutant cell line (AID 743015); also: nearly all actives have a fitted effect of over 60% in size; also: potency is read from the fitted curve at half-maximal effect
[4] = qHTS assay to identify small molecule antagonists of the androgen receptor (AR) signaling pathway - cell viability counter screen (AID 743033; also: nearly all actives have a fitted effect of over 45% in size)
[5] = biological target: Androgen receptor (Homo sapiens) (UniProt P10275); assay: qHTS assay to identify small molecule antagonists of the androgen receptor (AR) signaling pathway (AID 743035; active = well fitted inhibition curve with a large enough effect in the signal ratio in the repeat runs, not every such curve was filed as active; the % refers to the signal ratio; also: potency is read from the fitted curve at half-maximal effect)
Method in brief: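 HEK293 cells stably carrying UAS-beta-lactamase reporter, 2,000/well, given compounds plus R1881 agonist and incubated 16 h at 37C. LiveBLAzer B/G FRET substrate then added for 2 h at room temperature before fluorescence reading.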

[6] = biological target: Androgen receptor (Homo sapiens) (UniProt P10275); assay: qHTS assay to identify small molecule agonists of the androgen receptor (AR) signaling pathway using the MDA cell line (AID 743040; also: nearly all actives have a fitted effect of over 20% in size)
Method in brief: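 MDA-kb2 breast carcinoma cells carrying MMTV-luciferase (responsive to AR and GR), plated 5 h then treated 16 h with compounds at 37C, 0% CO2. Read-out was ONE-Glo luminescence after 30 min at room temperature.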

[7] = qHTS assay to identify small molecule antagonists of the androgen receptor (AR) signaling pathway using the MDA cell line - cell viability counter screen (AID 743041; also: nearly all actives have a fitted effect of over 45% in size)
Method in brief: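 MDA-kb2 AR-luc cells (MMTV-luciferase, AR/GR responsive) treated with compounds plus R1881 agonist for 16 h at 37C. CellTiter-Fluor added at 15.5 h; fluorescence read after 30 min in the same wells.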

[8] = biological target: Androgen receptor (Homo sapiens) (UniProt P10275); assay: qHTS assay to identify small molecule antagonists of the androgen receptor (AR) signaling pathway using the MDA cell line (AID 743042; also: nearly all actives have a fitted effect of over 55% in size)
Method in brief: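 MDA-kb2 breast carcinoma cells carrying MMTV-luciferase (AR/GR responsive) were co-treated with compounds and the agonist R1881 for 16 h at 37C. Inhibition read as ONE-Glo luminescence; CellTiter-Fluor fluorescence measured in parallel for cytotoxicity.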

[9] = qHTS assay to identify small molecule antagonists of the thyroid receptor (TR) signaling pathway - cell viability counter screen (AID 743064); also: nearly all actives have a fitted effect of over 50% in size
Method in brief: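 GH3.TRE-Luc rat pituitary cells dosed after 4 hr plating, co-stimulated with T3 at 1 nM final, incubated 23.5 h at 37 C. Viability measured in the same wells by CellTiter-Fluor fluorescence after 30 min further at 37 C.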

[10] = qHTS assay for identifying genotoxic compounds that show differential cytotoxicity against isogenic chicken DT40 cell lines with known DNA damage response pathways - wild type cell line (AID 743012); also: nearly all actives have a fitted effect of over 60% in size; also: potency is read from the fitted curve at half-maximal effect
Method in brief: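 Wild-type DT40 cells (300/well) exposed to compounds for 40 hours at 37 C/5% CO2. Viability read by CellTiter-Glo luminescence after 30 min at room temperature.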

Chain of Androgen receptor (Homo sapiens) (P10275 whole entry, looked up): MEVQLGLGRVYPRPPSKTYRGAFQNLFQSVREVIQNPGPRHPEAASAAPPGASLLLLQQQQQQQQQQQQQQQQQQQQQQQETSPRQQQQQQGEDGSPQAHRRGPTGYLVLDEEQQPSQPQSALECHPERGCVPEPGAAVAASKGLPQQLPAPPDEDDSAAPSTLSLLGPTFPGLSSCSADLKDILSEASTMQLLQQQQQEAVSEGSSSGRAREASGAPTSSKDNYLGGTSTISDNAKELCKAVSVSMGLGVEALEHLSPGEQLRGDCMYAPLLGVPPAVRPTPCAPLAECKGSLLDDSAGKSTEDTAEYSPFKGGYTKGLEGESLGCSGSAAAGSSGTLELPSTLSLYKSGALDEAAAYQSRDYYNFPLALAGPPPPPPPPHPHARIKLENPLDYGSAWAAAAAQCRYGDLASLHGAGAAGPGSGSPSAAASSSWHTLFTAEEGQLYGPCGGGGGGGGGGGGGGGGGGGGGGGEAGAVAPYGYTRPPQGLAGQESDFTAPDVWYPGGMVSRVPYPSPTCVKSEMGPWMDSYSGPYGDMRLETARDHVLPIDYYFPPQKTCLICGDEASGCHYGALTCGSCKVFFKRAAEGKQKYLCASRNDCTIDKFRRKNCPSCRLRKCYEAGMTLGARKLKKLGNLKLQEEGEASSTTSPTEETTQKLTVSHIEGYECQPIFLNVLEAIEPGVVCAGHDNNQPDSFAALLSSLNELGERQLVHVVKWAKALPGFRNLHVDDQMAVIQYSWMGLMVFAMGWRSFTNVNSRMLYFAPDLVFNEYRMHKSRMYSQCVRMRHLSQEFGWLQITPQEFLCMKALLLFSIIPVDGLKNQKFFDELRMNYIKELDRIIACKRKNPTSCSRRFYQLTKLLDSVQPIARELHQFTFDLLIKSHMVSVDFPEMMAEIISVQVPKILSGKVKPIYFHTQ

SMILES | Potency [1] | Potency [2] | Potency [3] | Potency [4] | Potency [5] | Potency [6] | Potency [7] | Potency [8] | Potency [9] | Potency [10]
Cc1cn([C@H]2C[C@H](F)[C@@H](CO)O2)c(=O)[nH]c1=O | inactive | inactive | inactive | inactive | inactive | inactive | inactive | inactive | inactive | –
O=C(O)CO | inactive | – | inactive | inactive | – | – | inactive | – | inactive | inactive
Nc1nc(-c2ccc([N+](=O)[O-])cc2)cs1 | inactive | – | inactive | inactive | – | – | inactive | – | inactive | inactive
Nc1ccc(S(=O)(=O)NCc2ccccc2)cc1 | inactive | – | inactive | inactive | – | – | – | – | inactive | inactive
CC(C)C(=O)OCCOc1ccccc1 | inactive | – | inactive | inactive | – | – | inactive | – | inactive | inactive
COc1ccc(N)c([N+](=O)[O-])c1 | inactive | – | inactive | inactive | – | – | inactive | – | inactive | inactive
O=C(C(=O)c1ccco1)c1ccco1 | inactive | inactive | inactive | inactive | inactive | inactive | inactive | inactive | – | –
CC(=O)C(=O)CC(C)C | inactive | – | inactive | inactive | – | – | inactive | – | inactive | inactive
CCC(CO)(CO)CO | inactive | – | – | inactive | inactive | inactive | inactive | inactive | inactive | inactive
O=C(c1ccccc1)C1CCC1 | inactive | – | inactive | inactive | – | – | inactive | – | inactive | inactive
CCCCCCC(O)CCOC(C)=O (stereo unspecified) | inactive | – | inactive | inactive | – | – | inactive | – | inactive | inactive
CC1=CC[C@@H]2C[C@H]1C2(C)C | inactive | – | – | inactive | – | – | inactive | – | – | inactive
Cc1cc(CCC(=O)OCCOCCOCCOC(=O)CCc2cc(C)c(O)c(C(C)(C)C)c2)cc(C(C)(C)C)c1O | inactive | – | 23.7 µM (active) | – | – | – | inactive | – | inactive | 26.6 µM (active)
C/C(C=O)=C\c1ccccc1 | inactive | – | inactive | inactive | – | – | inactive | – | inactive | inactive
CC(C)(C)C1(CCc2ccc(Cl)cc2)CO1 (stereo unspecified) | inactive | – | – | inactive | – | – | inactive | – | inactive | inactive
Cc1ccc(N(CC2=NCCN2)c2cccc(O)c2)cc1 | inactive | – | – | inactive | – | – | inactive | – | – | 23.7 µM (active)
CNC1CCCN(c2c(F)cc3c(=O)c(C(=O)O)cn(C4CC4)c3c2OC)C1 (stereo unspecified) | inactive | inactive | inactive | inactive | – | – | inactive | – | inactive | –

SMILES | Potency [1] | Potency [2] | Potency [3] | Potency [4] | Potency [5] | Potency [6] | Potency [7] | Potency [8] | Potency [9] | Potency [10]
CCC(CO)(CO)[N+](=O)[O-] | inactive | – | inactive | inactive | – | – | inactive | – | inactive | inactive
CC(=O)OC(C)C[N+](C)(C)C (stereo unspecified) | inactive | inactive | inactive | inactive | – | – | inactive | – | inactive | –
CC(C)COC(=O)c1ccc(O)cc1 | inactive | – | – | inactive | – | – | inactive | – | – | inactive
CCCCCCCCCCCC(=O)OCC(O)CO (stereo unspecified) | inactive | – | inactive and 61.1 µM (active) | inactive | – | – | inactive | – | inactive | inactive and 61.1 µM (active)
Cc1c[nH]c2ccccc12 | inactive | – | inactive | inactive | – | – | inactive | – | inactive | inactive
CNc1c2c(nn1C)CCCC2 | inactive | inactive | inactive | inactive | – | – | inactive | – | inactive | –
O=C(O)c1cccc(Oc2ccccc2)c1 | inactive | – | inactive | inactive | – | – | inactive | – | inactive | inactive
COc1cc(NC(C)CCCN)c2ncccc2c1 (stereo unspecified) | inactive | – | 12.7 µM (active) | – | – | – | inactive | – | – | 11.4 µM (active)
CCCCCCCCCCCCCOS(=O)(=O)O | inactive | – | – | – | inactive | inactive | inactive | inactive | inactive | inactive
COC(C)(C)OC | inactive | – | inactive | inactive | – | – | inactive | – | inactive | inactive
CC(=O)NCCO | inactive | – | inactive | inactive | – | – | inactive | – | inactive | inactive
COc1ccc(-c2cc(=S)ss2)cc1 | inactive | – | – | – | – | – | – | – | inactive | 26.6 µM (active)
O=C(O)CCC(=O)OC[C@@H](NC(=O)C(Cl)Cl)[C@H](O)c1ccc([N+](=O)[O-])cc1 | inactive | inactive | inactive | inactive | – | – | inactive | – | inactive | –
O=C(Oc1ccccc1)c1ccc2ccccc2c1O | inactive | 54.5 µM (active) | 48.6 µM (active) | inactive | inactive | inactive | inactive | inactive | inactive | –
O=C(NS(=O)(=O)/C=C/c1ccccc1)c1ccc(F)cc1Cl | inactive | – | inactive | inactive | – | – | inactive | – | inactive | inactive
COC(=O)C1=C(C)NC(C)=C(C(=O)OC(C)(C)CN(C)CCC(c2ccccc2)c2ccccc2)C1c1cccc([N+](=O)[O-])c1 (stereo unspecified) | – | – | – | – | 23.9 µM (active) | – | – | – | – | –
Nc1c(Cl)cc(Cl)cc1[N+](=O)[O-] | – | – | – | – | inactive | – | – | – | – | –

From PubChem BioAssay (Tox21)
